From PubChem BioAssay (NCATS) come the findings set out here.

Molecules are shown by their SMILES. Inconclusive results are not listed. Activity calls are given as the source filed them. Calls come from the whole dose curve; as a rule, active = well fitted curve in the direction sought with a large enough effect in the signal ratio (not every such curve was filed as active); inconclusive = small, poorly fitted or top-dose-only effect, or effect the other way, or a change in a side signal; inactive = no such curve, though single readings can be large or run the other way; the % refers to the signal ratio.

For this assay, the target named is Tyrosine-protein phosphatase non-receptor type substrate 1 (Homo sapiens) + Leukocyte surface antigen CD47 (Homo sapiens) (UniProt P78324+Q08722). Nature of the assay: CD47-SIRPalpha protein protein interaction - HTRF assay qHTS validation (AID 1347058). The conditions noted are these: TR-FRET HTRF CD47-His / biotin-SIRPalpha binding, ratio 665/615; series mostly up to 38.3 µM. The source says: SIRPalpha is a myeloid cell expressed immunomodulatory receptor that binds the tumor expressed immune checkpoint CD47. Therapeutic disruption of this interaction leads to immune-mediated tumor rejection. This assay was used to quantitate CD47-SIRPalpha binding biochemically and evaluate chemical libraries for novel CD47-SIRPalpha inhibitors. To recapitulate the biological interaction of CD47 and SIRPalpha, we designed expression constructs to produce their recombinant, soluble, extracellular interaction domains. CD47 was produced with an N-terminal 6His tag. SIRPalpha was produced with an N-terminal Avi-Tag for site-specific biotin incorporation. The CD47-SIRPalpha interaction was measured by TR-FRET using affinity tag linked reagents (anti-6His-Eu donor and streptavidin-XL665 acceptor). SIRPalpha without biotin incorporation was used as a positive control inhibitor.
Sequence of Tyrosine-protein phosphatase non-receptor type substrate 1 (Homo sapiens) + Leukocyte surface antigen CD47 (Homo sapiens) (P78324 whole entry, looked up): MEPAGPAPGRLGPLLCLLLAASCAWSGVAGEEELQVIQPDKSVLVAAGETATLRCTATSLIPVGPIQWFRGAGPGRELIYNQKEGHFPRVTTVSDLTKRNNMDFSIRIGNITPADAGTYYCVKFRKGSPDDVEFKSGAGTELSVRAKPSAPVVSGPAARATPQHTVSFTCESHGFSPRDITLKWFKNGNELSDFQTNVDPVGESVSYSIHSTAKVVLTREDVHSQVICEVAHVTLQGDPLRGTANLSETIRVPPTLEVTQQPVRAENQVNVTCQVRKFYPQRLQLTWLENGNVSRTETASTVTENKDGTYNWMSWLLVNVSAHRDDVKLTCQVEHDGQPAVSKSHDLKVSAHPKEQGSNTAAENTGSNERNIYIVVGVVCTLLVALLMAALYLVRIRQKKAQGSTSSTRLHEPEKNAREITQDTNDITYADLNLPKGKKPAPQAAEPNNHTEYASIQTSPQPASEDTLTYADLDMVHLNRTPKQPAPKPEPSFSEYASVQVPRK
Sequence of Tyrosine-protein phosphatase non-receptor type substrate 1 (Homo sapiens) + Leukocyte surface antigen CD47 (Homo sapiens) (Q08722 whole entry, looked up): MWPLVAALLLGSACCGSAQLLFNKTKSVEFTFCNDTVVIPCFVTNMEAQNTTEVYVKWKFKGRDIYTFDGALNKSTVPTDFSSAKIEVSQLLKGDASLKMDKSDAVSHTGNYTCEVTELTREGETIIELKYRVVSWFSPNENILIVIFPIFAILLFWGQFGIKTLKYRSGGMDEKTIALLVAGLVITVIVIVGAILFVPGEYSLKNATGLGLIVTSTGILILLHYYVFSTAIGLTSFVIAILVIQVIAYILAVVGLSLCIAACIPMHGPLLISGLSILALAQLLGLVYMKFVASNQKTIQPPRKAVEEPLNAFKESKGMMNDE
SEQUENCE No. (e.g., 1, 2, 3, etc.); […] (e.g., Cells, Incubation, Reagent, etc.); VALUE and DESCRIPTION.
1a. Reagent. 3 uL CD47-His (12.5 nM) and Anti-His Eu Donor reagent (0.7 nM) added to respective wells in Assay buffer; white/solid bottom high base, med bind 1536-well plates (Greiner 789075)
1b. Reagent. 2 uL Assay buffer negative control for background fluorescence
2. Reagent. 23 nL library compounds (7-pt, 1:4 intraplate titration series) or DMSO control transferred by Pin Tool
3. Centrifuge. Centrifuge plate for 30 s at 1000 RPM
4. Incubation.#Incubate reagents at room temperature for 30 min, protected from light
5. Reagent. 2 uL SIRPalpha-biotin (100 nM) in Assay buffer
6. Incubation.#Incubate reagents at room temperature for 30 min, protected from light
7. Reagent. 1 uL SAV-XL665 (85 nM) acceptor reagent added to respective wells
8. Centrifuge. Centrifuge plate for 30 s at 1000 RPM
9. Incubation. Incubate reagents at room temperature for 30 min, protected from light
10. Detector. Measure Top TR-FRET on EnVision (Eu/APC filter set); calculate ratio Ch1/Ch2
1. Assay buffer composition.#Phosphate buffered saline (PBS; 10 mM Phosphate, 137 mM NaCl, and 2.7 mM KCl; pH 7.4), 0.05% IGEPAL CA-630
2. 23nL of […] library compounds (7 plates) or DMSO vehicle control transferred to 9 Greiner white/solid bottom high base, TC plates in 7 interplate 1:5 titrations (see Yasgar, A. et al. 2008) with Pintool. Two of the 9 plates are DMSO-only in compound field at beginning and end of compound library-treated plates.
10. Detector settings#Mirror = LANCE/DELFIA Dual Enh; Ex. Filter = UV2[TRF] 320; Em. Filter = APC 665; 2nd Em. Filter = Europium 615; Measurement h = 6.5; Ex. light (%) = 100; Delay = […]; Window t = 100 us; No. Seq. windows = 1; Time between flashes = 2000us; No. of flashes = 100; No. of flashes for 2nd detector = 100; Calculation: "Ratio Ch1/Ch2"
(Time-resolved FRET reads energy transfer from a long-lived donor to a nearby acceptor.)
As for `CC1=C(C(=O)O)N2C(=O)[C@@H](NC(=O)C(N)C3=CCC=CC3)[C@H]2SC1` (stereo not given in full), the outcome was inactive.
For the compound `NCCCCN=C(N)N`, the result was inactive.
As for `C#CC(N)CCC(=O)O` (stereo not given), the entry is “inactive”; as for `OCC1NCC(O)C(O)C1O` (stereo not given), “inactive”.
As for `CN1CC(O)C(O)C(O)C1CO` (stereo not given), the entry is “inactive”.
Take `CCCCCCC(=O)OC1CC(C)(C)NC(C)(C)C1`: the result was inactive.
For `N[C@@H](Cc1ccc(O)c(I)c1)C(=O)O` the value was “inactive”; for `CCCCC[C@H](CC(=O)NO)C(=O)N[C@H](C(=O)N1CCC[C@H]1CO)C(C)C`, “inactive”.
As for `CCCc1c(-c2ccc(O)cc2)nn(-c2ccc(O)cc2)c1-c1ccc(O)cc1`, the entry is “inactive”; as for `Cn1c(=O)c2[nH]c(C3CCCC3)nc2n(C)c1=O`, “inactive”.
Take `OC1(c2ccc(Cl)cc2)CCN(Cc2c[nH]c3ccccc23)CC1`: the result was inactive.
As for `CN[C@H](CC(=O)O)C(=O)O`, the entry is “inactive”.
As for `CC(=O)O[C@H]1Cc2ccccc2N(C(N)=O)c2ccccc21`, the entry is “inactive”; as for `CNc1ncnc2c1ncn2[C@H]1C[C@H](OP(=O)(O)O)[C@@H](COP(=O)(O)O)O1`, “inactive”; as for `NC1(C(=O)O)CCCCC1`, “inactive”.
`O=C1OC(=O)C2C3CCC(O3)C12` (stereo not given): the result was inactive.
For `CC1C(=O)N(C)C(=O)c2nc[nH]c21` (stereo not given), the result was inactive.
As for `CC(C)[C@@H]1CC[C@@H](C)C[C@@H]1P(=O)(c1ccccc1)c1ccccc1`, the entry is “inactive”.
Take `CC(C)C[C@H](NC(=O)[C@H](O)[C@H](N)Cc1ccccc1)C(=O)O`: the result was inactive.
As for `NC(=O)CC[C@H](N)C(=O)O`, the entry is “inactive”; as for `CCCCCC(O)CCCC(=O)O` (stereo not given), “inactive”; as for `C=C(C)C1CC=C(C(=O)O)CC1` (stereo not given), “inactive”.
As for `COc1cc(C(O)CO)ccc1O` (stereo not given), the entry is “inactive”; as for `NC(=O)CNCCC(c1ccccc1)c1ccccc1`, “inactive”.
For `CCCn1c(=O)c2[nH]c(C3CCCC3)nc2n(CCC)c1=O` the value was “inactive”; for `N=C(N)c1ccccc1`, “inactive”; for `Oc1cc2c(cc1O)C(c1ccccc1)CNCC2` (stereo not given), “inactive”.
Consider `CNc1cc(NS(=O)(=O)c2ccc(N)cc2)nc(NC)n1`, for which the outcome was inactive.
For `CC(/C=C/c1cccc(Oc2ccc(F)cc2)c1)N(O)C(N)=O` (stereo not given), the outcome was inactive.
As for `O=c1onc2n1-c1cc(Br)ccc1OC2`, the entry is “inactive”; as for `Cn1cc(C(=O)OCC2CCN(CCNS(C)(=O)=O)CC2)c2ccccc21`, “inactive”; as for `CCC(=O)N1CCN(C(=O)c2ccccc2)CC1`, “inactive”.
As for `Clc1nccc2c1ccc1ccccc12`, the entry is “inactive”; as for `CC[N+](CC)(CC)CC(=O)Nc1c(C)cccc1C`, “inactive”; as for `O=C1C2C=CC=CC2=NC(=S)N1CCN1CCC(=C(c2ccc(F)cc2)c2ccc(F)cc2)CC1` (stereo not given), “inactive”.
For `CSc1nc(N)c2ncn([C@@H]3O[C@H](COP(=O)(O)OP(=O)(O)O)C(O)[C@H]3O)c2n1` (stereo not given in full) the value was “inactive”; for `CC1CNCCN1S(=O)(=O)c1cccc2cnccc12` (stereo not given), “inactive”.
In the case of `C=CC1(C)CC(=O)C2(O)C(C)(O1)C(OC(C)=O)C(O)C1C(C)(C)CCC(O)C12C` (stereo not given), the result was inactive.
As for `CCCC[C@@]1(C2CCCC2)Cc2cc(OCC(=O)O)c(Cl)c(Cl)c2C1=O`, the entry is “inactive”; as for `COc1ccc2c(c1)CCC1C2CC[C@@]2(C)C1CC[C@@H]2NCCCCCCN1C(=O)C=CC1=O` (stereo not given in full), “inactive”.
